Inconclusive results are not listed. Active and inactive are the calls of the source. The call rests on the fitted dose curve; in most records, active means well fitted inhibition curve with a large enough effect; inconclusive means small, poorly fitted or top-dose-only effect; inactive means flat fitted curve, though single readings scatter.
Tested on: CP201
Experiment: qHTS profiling for inhibitors of Plasmodium falciparum proliferation (AID 504749); further: nearly all actives have a fitted effect of over 60% in size;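 on activity, negative = inhibition: 0% = DMSO vehicle and full inhibition = artemisinin control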
Details: P. falciparum in erythrocytes, SYBR Green DNA, 72 h; series mostly up to 28.7 µM; activity, negative = inhibition: at the top concentration
Outline: (§1)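 Fluorescence of SYBR Green-bound parasite DNA, read at 485/535 nm, served as the growth measure. Infected erythrocytes were cultured with compound 72 h; artemisinin (0.29 uM) and DMSO wells defined the normalization range.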
Potency means the concentration at half of the fitted maximal effect.

SMILES | activity, negative = inhibition
O=C(O)c1ccccc1C(=O)Nc1ccc(S(=O)(=O)Nc2nccs2)cc1 | 0.929% (inactive)
CC(=O)NS(=O)(=O)c1ccc(N)cc1 | -2.17% (inactive)
O=C(O)Cn1c(C(=O)Nc2nc(-c3ccccc3Cl)cs2)cc2ccccc21 | 0.844% (inactive)
CC(O)CCCCn1c(=O)c2c(ncn2C)n(C)c1=O (stereo unspecified) | 10.7% (inactive)
CCCCCCCCCCCCCCCCN | 1.41% (inactive)
CN1CCCN=C1COC(=O)C(O)(c1ccccc1)C1CCCCC1 (stereo unspecified) | 2.93% (inactive)
NS(=O)(=O)c1ccc(C(=O)O)cc1 | 7.31% (inactive)
Cn1c([N+](=O)[O-])cnc1COC(N)=O | -3.07% (inactive)
O=C(O)c1ccccc1OP(=O)(O)O | -3.27% (inactive)
c1ccc2[nH]ccc2c1 | -3.91% (inactive)
O=C(OOC(=O)c1ccccc1)c1ccccc1 | 2.85% (inactive)

Tested on: CP203
Experiment: as above
Details: P. falciparum in erythrocytes, SYBR Green DNA, 72 h; series mostly up to 28.7 µM; activity, negative = inhibition: at the top concentration
Outline: as §1

SMILES | activity, negative = inhibition | Potency
O=C(O)Cc1ccc(CCNS(=O)(=O)c2ccc(Cl)cc2)cc1 | 5.73% (inactive) | 
NS(=O)(=O)c1ccc(NC(=O)CCC(=O)O)cc1 | 0.177% (inactive) | 
C=CCSCC1Nc2cc(Cl)c(S(N)(=O)=O)cc2S(=O)(=O)N1 (stereo unspecified) | -17.9% (inactive) | 
Cc1cccc(C)c1NC(=O)CC12CCCN1CCC2 | -5.19% (inactive) | 
CC(=O)Nc1cccc(O)c1 | -7.35% (inactive) | 
CNCc1ccccc1 | 0.317% (inactive) | 
COc1ccc(C(=O)NCc2ccc(OCCN(C)C)cc2)cc1OC | 0.67% (inactive) | 
C=CCNC(N)=S | 4.64% (inactive) | 
NS(=O)(=O)c1cc(-c2nn[nH]n2)c(NCc2cccs2)cc1Cl | -1.64% (inactive) | 
CCOc1ccc(C(=O)OCCN(CC)CC)cc1 | 4.71% (inactive) | 
Cc1c(N(C)C)c(=O)n(-c2ccccc2)n1C | 12% (inactive) | 
CCc1cccc(CC)c1NC(=O)CN(CC(=O)O)CC(=O)O | 0.84% [at 12.8 µM] (inactive) | 
COC(=O)c1cccnc1 | -5.99% (inactive) | 
Cc1ccc(S(=O)(=O)NC(=O)NC2CCCCCCC2)cc1 | 3.04% (inactive) | 
CCCCCCCCCCCCCCCCC(C(=O)O)C(O)(CC(=O)O)C(=O)O (stereo unspecified) | 0.563% (inactive) | 
Cn1c(=O)c2c(ncn2CCO)n(C)c1=O | -0.647% (inactive) | 
CCCC(O)C(CC)CO (stereo unspecified) | 4.03% (inactive) | 
CCCCCC(N)=O | 1.2% (inactive) | 

SMILES | activity, negative = inhibition | Potency
O=C(O)c1ccc[n+]([O-])c1 | -2.52% (inactive) | 
CC(CSC(=O)c1ccccc1)C(=O)N1C[C@@H](Sc2ccccc2)C[C@H]1C(=O)O (stereo partly specified) | -0.431% (inactive) | 
CCOc1cc(NC(C)=O)ccc1C(=O)OC | 7.11% (inactive) | 
C[C@@H](N)C(=O)O |  | 9.53 µM (active)
NS(=O)(=O)c1cc2c(cc1C(F)(F)F)NCNS2(=O)=O | 0.49% [at 12.8 µM] (inactive) | 
NC(=O)NS(=O)(=O)c1ccc(N)cc1 | -7.41% (inactive) | 
O=C(O)c1ccccc1C(=O)Nc1ccc(S(=O)(=O)Nc2nccs2)cc1 | 2.57% (inactive) | 
CC(=O)NS(=O)(=O)c1ccc(N)cc1 | -7.21% (inactive) | 
O=C(O)Cn1c(C(=O)Nc2nc(-c3ccccc3Cl)cs2)cc2ccccc21 | 6.4% (inactive) | 
CC(O)CCCCn1c(=O)c2c(ncn2C)n(C)c1=O (stereo unspecified) | -6.03% (inactive) | 
CCCCCCCCCCCCCCCCN | 8.37% (inactive) | 
CN1CCCN=C1COC(=O)C(O)(c1ccccc1)C1CCCCC1 (stereo unspecified) | -4.16% (inactive) | 
NS(=O)(=O)c1ccc(C(=O)O)cc1 | 2.28% (inactive) | 
Cn1c([N+](=O)[O-])cnc1COC(N)=O | 4.83% (inactive) | 
O=C(O)c1ccccc1OP(=O)(O)O | -2.14% (inactive) | 
c1ccc2[nH]ccc2c1 | 2.44% (inactive) | 
O=C(OOC(=O)c1ccccc1)c1ccccc1 | -4.93% (inactive) | 

Tested on: CP211
Experiment: as above
Details: P. falciparum in erythrocytes, SYBR Green DNA, 72 h; series mostly up to 28.7 µM; activity, negative = inhibition: at the top concentration
Outline: as §1

SMILES | activity, negative = inhibition
O=C(O)Cc1ccc(CCNS(=O)(=O)c2ccc(Cl)cc2)cc1 | 1.21% (inactive)
NS(=O)(=O)c1ccc(NC(=O)CCC(=O)O)cc1 | -0.942% (inactive)
C=CCSCC1Nc2cc(Cl)c(S(N)(=O)=O)cc2S(=O)(=O)N1 (stereo unspecified) | -2.01% (inactive)
Cc1cccc(C)c1NC(=O)CC12CCCN1CCC2 | -11.7% (inactive)
CC(=O)Nc1cccc(O)c1 | 3.15% (inactive)
CNCc1ccccc1 | 0.882% (inactive)
COc1ccc(C(=O)NCc2ccc(OCCN(C)C)cc2)cc1OC | -8.81% (inactive)
C=CCNC(N)=S | -1.55% (inactive)
NS(=O)(=O)c1cc(-c2nn[nH]n2)c(NCc2cccs2)cc1Cl | -3.53% (inactive)
CCOc1ccc(C(=O)OCCN(CC)CC)cc1 | 1.71% (inactive)
Cc1c(N(C)C)c(=O)n(-c2ccccc2)n1C | 2.18% (inactive)
CCc1cccc(CC)c1NC(=O)CN(CC(=O)O)CC(=O)O | 2.83% [at 12.8 µM] (inactive)
COC(=O)c1cccnc1 | -2.48% (inactive)
Cc1ccc(S(=O)(=O)NC(=O)NC2CCCCCCC2)cc1 | -3.8% (inactive)
CCCCCCCCCCCCCCCCC(C(=O)O)C(O)(CC(=O)O)C(=O)O (stereo unspecified) | -1.86% (inactive)
Cn1c(=O)c2c(ncn2CCO)n(C)c1=O | -1% (inactive)
CCCC(O)C(CC)CO (stereo unspecified) | 10.4% (inactive)
CCCCCC(N)=O | -4.82% (inactive)

SMILES | activity, negative = inhibition
O=C(O)c1ccc[n+]([O-])c1 | 6.91% (inactive)
CC(CSC(=O)c1ccccc1)C(=O)N1C[C@@H](Sc2ccccc2)C[C@H]1C(=O)O (stereo partly specified) | 0.224% (inactive)
CCOc1cc(NC(C)=O)ccc1C(=O)OC | 10.4% (inactive)
C[C@@H](N)C(=O)O | 0.0466% (inactive)
NS(=O)(=O)c1cc2c(cc1C(F)(F)F)NCNS2(=O)=O | 8.14% [at 12.8 µM] (inactive)
NC(=O)NS(=O)(=O)c1ccc(N)cc1 | 4.26% (inactive)
O=C(O)c1ccccc1C(=O)Nc1ccc(S(=O)(=O)Nc2nccs2)cc1 | -0.198% (inactive)
CC(=O)NS(=O)(=O)c1ccc(N)cc1 | 0.67% (inactive)
O=C(O)Cn1c(C(=O)Nc2nc(-c3ccccc3Cl)cs2)cc2ccccc21 | -7.43% (inactive)
CC(O)CCCCn1c(=O)c2c(ncn2C)n(C)c1=O (stereo unspecified) | -6.98% (inactive)
CCCCCCCCCCCCCCCCN | 1.38% (inactive)
CN1CCCN=C1COC(=O)C(O)(c1ccccc1)C1CCCCC1 (stereo unspecified) | -7.96% (inactive)
NS(=O)(=O)c1ccc(C(=O)O)cc1 | 2.1% (inactive)
Cn1c([N+](=O)[O-])cnc1COC(N)=O | -4.71% (inactive)
O=C(O)c1ccccc1OP(=O)(O)O | -0.417% (inactive)
c1ccc2[nH]ccc2c1 | -4.82% (inactive)
O=C(OOC(=O)c1ccccc1)c1ccccc1 | 8.71% (inactive)

Source: PubChem BioAssay (NCATS)
